# Measured values: PubChem BioAssay (NCATS)
# Where “and” joins values, the source holds several entries; their conditions need not be identical. Equal values may be shown once. Records with an inconclusive call do not appear. A call without a number means that no potency is given here. Calls of active or inactive are those of the source. The call rests on the fitted dose curve; in most records, active means well fitted curve in the direction sought with a large enough effect; inconclusive means small, poorly fitted or top-dose-only effect, or another doubt; inactive means no such curve, though single readings can be large; an effect the other way counts as inactive or inconclusive.
# Key:
# [1] = biological target: Cytochrome P450 2D6 (Homo sapiens) (UniProt P10635); test: qHTS Assay for Inhibitors and Substrates of Cytochrome P450 2D6 (AID 891); further: nearly all actives have a fitted effect of over 60% in size; further: potency means the concentration at half of the fitted maximal effect
# Sequence of Cytochrome P450 2D6 (Homo sapiens) (P10635 whole entry, looked up): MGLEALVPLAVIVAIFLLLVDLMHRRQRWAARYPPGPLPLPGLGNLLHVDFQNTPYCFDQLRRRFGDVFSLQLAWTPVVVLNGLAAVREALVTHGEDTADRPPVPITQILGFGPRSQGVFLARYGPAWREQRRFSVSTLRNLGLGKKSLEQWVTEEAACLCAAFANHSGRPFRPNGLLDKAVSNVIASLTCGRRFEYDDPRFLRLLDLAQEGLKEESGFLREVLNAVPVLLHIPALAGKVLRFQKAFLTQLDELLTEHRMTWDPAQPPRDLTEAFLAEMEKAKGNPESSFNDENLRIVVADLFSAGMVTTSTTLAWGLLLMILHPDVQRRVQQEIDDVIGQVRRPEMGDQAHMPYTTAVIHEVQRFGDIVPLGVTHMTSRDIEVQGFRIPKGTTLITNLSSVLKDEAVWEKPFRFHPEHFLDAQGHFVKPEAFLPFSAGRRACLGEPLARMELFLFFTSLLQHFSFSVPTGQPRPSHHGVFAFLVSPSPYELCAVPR
# In short: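 Human CYP2D6 (5 nM) with 30 uM Luciferin-ME EGE (at Km) in 100 mM KPO4, compound preincubated 10 min, then NADPH regeneration system for 60 min at room temperature. Luciferin read by luminescence; normalized to 1.43 uM quinidine.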
# [2] = UWB1.289 Cancer Cell Toxicity qHTS against the NCATS CANVASS Library (AID 1347347); further: nearly all actives have a fitted effect of over 60% in size
# In short: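 Cells were seeded at 1000 per well, allowed 4 h at 37 degrees C/5% CO2, then pin-treated with an 11-point compound series. After 72 h, viability was read as CellTiter-Glo luminescence following 15min at room temperature.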
# [3] = HPAF-II 24hr Apoptosis Induction qHTS against the NCATS CANVASS Library (AID 1347356)
# In short: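 HPAF-II cells (500/well) exposed to compounds in 11-point series for 24 h at 37 degrees C; caspase-3/7 activity read by Caspase-Glo luminescence after 15 min at room temperature. Doxorubicin titration as control.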
# [4] = HPAF-II 12hr Apoptosis Induction qHTS against the NCATS CANVASS Library (AID 1347358)
# In short: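 HPAF-II cells, 500/well in DMEM + 10% FBS, exposed 12 hours at 37 degrees C to compound (11-point). Caspase-Glo 3/7 added for 15 min at room temperature; luminescence reflects caspase-3/7 activity.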
# [5] = HPAF-II 18hr Apoptosis Induction qHTS against the NCATS CANVASS Library (AID 1347360)
# In short: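 Caspase-3/7 activation was measured with luminescent Caspase-Glo 3/7 reagent (15 min, RT) in HPAF-II cancer cells (500 cells/well). Before detection, cells had been treated for 18 h at 37 C with compounds (11 points).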
# [6] = HEK293 12hr Apoptosis Induction qHTS against the NCATS CANVASS Library (AID 1347361)
# In short: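 HEK293 cells (500/well, DMEM + 10% FBS) were exposed to natural products across an 11-point series for 12 hours at 37 degrees C. Caspase-3/7 activity was then measured with DEVD luciferase luminescence after 15 min at room temperature.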
# [7] = test system: NAD(P)H diaphorase (Clostridium kluyveri); test: Diaphorse counterscreen qHTS: Assay Interference Panel against the NCATS CANVASS Library (AID 1347362)
# In short: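 Clostridium kluyveri diaphorase in PBS + 0.01% Tween-20 preincubated 15 min with compounds. Resazurin and NADH then added for 5 min at room temperature in the dark; resorufin fluorescence read (ex 525, em 598).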
# [8] = biological target: Luciferin 4-monooxygenase (Photinus pyralis) (UniProt P08659); test: Firefly luciferase counterscreen qHTS: Assay Interference Panel against the NCATS CANVASS Library (AID 1347363); further: series mostly up to about 57 µM
# Sequence of Luciferin 4-monooxygenase (Photinus pyralis) (P08659 whole entry, looked up): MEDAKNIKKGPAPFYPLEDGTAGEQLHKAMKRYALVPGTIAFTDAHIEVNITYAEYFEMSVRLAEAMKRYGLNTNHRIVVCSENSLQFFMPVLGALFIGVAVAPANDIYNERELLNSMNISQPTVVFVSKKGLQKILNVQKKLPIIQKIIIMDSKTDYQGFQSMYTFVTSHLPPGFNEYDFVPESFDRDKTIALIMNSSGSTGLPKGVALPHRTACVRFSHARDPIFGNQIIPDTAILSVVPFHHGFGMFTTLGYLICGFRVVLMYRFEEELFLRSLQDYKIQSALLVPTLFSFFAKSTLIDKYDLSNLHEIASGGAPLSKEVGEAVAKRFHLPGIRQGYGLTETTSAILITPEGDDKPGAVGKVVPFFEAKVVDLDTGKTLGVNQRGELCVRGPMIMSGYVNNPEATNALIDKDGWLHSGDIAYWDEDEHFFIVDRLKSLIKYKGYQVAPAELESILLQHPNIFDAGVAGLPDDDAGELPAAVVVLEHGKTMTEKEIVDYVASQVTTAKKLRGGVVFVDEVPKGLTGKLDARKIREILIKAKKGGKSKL
# In short: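 Purified P. pyralis luciferase (0.04 ug/mL, 4x reagent) added to Tris-acetate buffer with 0.013 mM D-luciferin, 0.013 mM ATP and 13.3 mM Mg-acetate; compounds preincubated 15 min, then luminescence read after 5 min, RT.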
# [9] = KB-8-5-11 Cancer Cell Toxicity qHTS against the NCATS CANVASS Library (AID 1347364); further: nearly all actives have a fitted effect of over 75% in size
# In short: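 KB-8-5-11 cells, 500/well in DMEM + 10% FBS, given compounds in an 11-point series. Incubated 72 h at 37 °C. Viability by CellTiter-Glo luminescence. Confirmation also run with 1 uM tariquidar.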
# [10] = KB-3-1 Cancer Cell Toxicity qHTS against the NCATS CANVASS Library (AID 1347366); further: nearly all actives have a fitted effect of over 75% in size
# In short: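 CellTiter-Glo luminescence measured viability after 72 h at 37C. KB-3-1 cells were seeded at 500 per well in DMEM/10% FBS.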
# [11] = qHTS for ATAD5 Agonist screened against the NCATS CANVASS Library (AID 1347367);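 further: luciferase reporter driven by ATAD5 which rises upon DNA damage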
# In short: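 Genotoxicity via ATAD5-luciferase luminescence after 16 h compound exposure (11-point series) at 37C in HEK293T-ATAD5 cells. CellTiter-Fluor viability read precedes the luminescence read; MMS serves as positive control.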
# [12] = J3T Cancer Cell Toxicity qHTS against the NCATS CANVASS Library (AID 1347371);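 further: J3T is a canine glioma cancer cell line seeded at 500 cells per well; series mostly up to about 46 µM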
# In short: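 J3T dog glioma cells, 500 per well, treated 72 h at 37C with compounds (11-point qHTS); viability from ATP content by CellTiterGlo luminescence; bortezomib titration as control.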
# [13] = biological target: Nuclear receptor subfamily 1 group I member 3 (Homo sapiens) (UniProt Q14994); test: qHTS for Constitutive Androstane Receptor (CAR) Antagonist screened against the NCATS CANVASS Library (AID 1347372);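 further: cells stimulated with 50 nM CITCO agonist so inhibition reflects antagonism; series mostly up to about 46 µM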
# Sequence of Nuclear receptor subfamily 1 group I member 3 (Homo sapiens) (Q14994 whole entry, looked up): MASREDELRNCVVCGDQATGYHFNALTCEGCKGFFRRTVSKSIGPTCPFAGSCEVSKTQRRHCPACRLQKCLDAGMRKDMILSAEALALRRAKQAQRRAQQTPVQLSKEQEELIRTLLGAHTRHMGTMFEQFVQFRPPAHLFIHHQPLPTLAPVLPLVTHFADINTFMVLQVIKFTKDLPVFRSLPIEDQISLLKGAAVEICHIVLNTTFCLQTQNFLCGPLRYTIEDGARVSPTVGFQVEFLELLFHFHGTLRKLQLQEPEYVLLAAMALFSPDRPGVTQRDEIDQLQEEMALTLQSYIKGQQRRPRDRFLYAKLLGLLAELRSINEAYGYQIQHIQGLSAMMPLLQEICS
# In short: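 HepG2 cells stably carrying hCAR and CYP2B6-2.2kb luciferase reporter, 2500 cells/well, compound with 50 nM CITCO agonist for 24hr at 37C. ONE-Glo luminescence measured CAR activity; CellTiter-Fluor read viability.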
# [14] = 10-beta competent E. coli microbial cell viability qHTS against the NCATS CANVASS Library (AID 1347376); further: series mostly up to about 46 µM
# In short: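 10-beta competent E. coli (0.2 OD) were exposed overnight at 37C to compounds in an 11-point series. Viability was read as ATP-dependent BacTiter-Glo luminescence after 20 min at room temperature.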
# [15] = Inflammasome Signaling qHTS Counterscreen: IL-1-beta AlphaLISA counterscreen against the NCATS CANVASS Library (AID 1347381);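 further: cell-free check with purified IL-1β in medium and no THP-1 cells; series mostly up to about 57 µM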
# In short: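 Cell-free interference check: compounds added to medium spiked with 4 pg purified IL-1β. Anti-IL-1β acceptor beads (6 ug/mL) with 0.6 nM biotinylated antibody added for 1 h at RT, then streptavidin donor beads (24 ug/mL) for 30 min in the dark. AlphaLISA read at 680/615 nm.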
# [16] = Cytotoxicity qHTS for assessment of Hepg2 cells membrane integrity screened against the NCATS CANVASS Library (AID 1347387)
# In short: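 HepG2 cells (2000/well) attached overnight, then exposed 5 hr at 37C to compounds in an 11-point series (0.59 nM - 46 uM final). LDH release from damaged membranes read fluorometrically (CytoTox-ONE; 560/590 nm) after 10 min at room temperature.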
# [17] = qHTS assay for small molecule disruptors of mitochondrial membrane potential screened against the NCATS CANVASS Library (AID 1347389); further: series mostly up to about 46 µM; nearly all actives have a fitted effect of over 60% in size
# In short: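 HepG2 cells (2,000/well) plated overnight, then exposed to compounds in 11-point qHTS series for 1 h at 37C before 30 min Mito-MPS dye; depolarization read as fall in red aggregate (590 nm) to green monomer (535 nm) fluorescence.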
# [18] = Vero-766 cells viability qHTS against the NCATS CANVASS Library: Counterscreen for Zika virus inhibition assay (AID 1347394); further: series mostly up to about 46 µM; nearly all actives have a fitted effect of over 60% in size
# In short: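 CellTiter Glo luminescence measured cytotoxicity after 72 h at 37C in uninfected Vero 766 cells, plated at 1000 cells/well. Compounds were applied in an 11-point series. Wells without cells defined 100% inhibition.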
# [19] = Viability qHTS for inhibitors of the SERCaMP assay screened against the NCATS CANVASS Library (AID 1347400); further: series mostly up to about 92 µM; nearly all actives have a fitted effect of over 70% in size
# In short: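 SH-SY5Y-GLuc SERCaMP MJH297-derived cells, 1000/well, plated 4 h, then exposed to compounds in an 11-point qHTS series for 48 h at 37C. Viability read as CellTiter-Glo luminescence.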
# [20] = Redox Reaction Profiling qHTS: Assay Interference Panel against the NCATS CANVASS Library (AID 1347401)
# In short: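 Compounds in 11-point series incubated with 5 uM resazurin and 200 uM DTT in 50 mM HEPES pH 7.3, 50 mM NaCl. Resorufin fluorescence (Ex 525/Em 598) read before and after 15 min in the dark.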
smiles,measurement,setting,value
C/C(O)=C(/C#N)C(=O)Nc1cc(Br)ccc1Br,Potency,[1],inactive
c1ccc([C@H]2CNCc3ccccc32)cc1,Potency,[1],5.01 µM (active)
CN1CCN(C(=O)O[C@@H]2c3nccnc3C(=O)N2c2ccc(Cl)cn2)CC1,Potency,[1],inactive
CN(C(=O)Cc1ccccc1)[C@H](CN1CCCC1)c1ccccc1,Potency,[1],3.16 µM (active)
O=C1NCN(c2ccccc2)C12CCN(C[C@H]1COc3ccccc3O1)CC2,Potency,[1],126 nM (active) and 63.1 nM (active)
CN1C(=O)CCS(=O)(=O)[C@H]1c1ccc(Cl)cc1,Potency,[1],inactive
CCOC(=O)c1ncn2c1[C@H]1CCCN1C(=O)c1cc(OC)ccc1-2,Potency,[1],inactive
N[C@H](C(=O)O)c1cc(=O)[nH]o1,Potency,[1],inactive
N[C@H](Cc1o[nH]c(=O)c1Cl)C(=O)O,Potency,[1],0.158 µM (active)
C[C@@H]1O[C@H](O[C@@H]2C[C@@H](O)[C@]3(CO)[C@H]4[C@H](O)C[C@]5(C)[C@@H](C6=CC(=O)OC6)CC[C@@]5(O)[C@@H]4CC[C@]3(O)C2)[C@@H](O)[C@H](O)[C@H]1O,Potency,[1],0.0501 µM (active)
C(=C/c1ccccc1)/CN1CCN(CCOC(c2ccccc2)c2ccccc2)CC1,Potency,[1],5.01 µM (active)
O=C(/C=C\c1ccc(Cl)cc1)N[C@@]12CCC(=O)[C@@H]3Oc4c(O)ccc5c4[C@@]31CCN(CC1CC1)[C@@H]2C5,Potency,[1],5.01 µM (active)
CC(C)(C)c1o[nH]c(=O)c1C[C@H](N)C(=O)O,Potency,[1],inactive
CS(=O)(=O)Nc1ccc(Cc2noc(-c3ccc4[nH]cc(CCN)c4c3)n2)cc1,Potency,[1],0.126 µM (active)
NC[C@@H](CC(=O)O)c1ccc(Cl)cc1,Potency,[1],inactive
NC[C@H](CC(=O)O)c1ccc(Cl)cc1,Potency,[1],0.794 µM (active)
CO[C@@H](/C=C/CC/C=C/C(=O)O)[C@@H](O)[C@H](C)[C@@H](O)/C(C)=C/[C@H](C)C(=O)CCCC1CC(=O)NC(=O)C1,Potency,[2],inactive
same,outcome,[3],inactive
same,outcome,[4],inactive
same,outcome,[5],inactive
same,Potency,[6],inactive
same,outcome,[7],inactive
same,outcome,[8],inactive
same,Potency,[9],inactive
same,Potency,[10],inactive
same,Potency,[11],inactive
same,Potency,[12],inactive
same,Potency,[13],inactive
same,outcome,[14],inactive
same,outcome,[15],inactive
same,outcome,[16],inactive
same,Potency,[17],inactive
same,Potency,[18],inactive
same,Potency,[19],inactive
same,Potency,[20],inactive
CC1=CC2CC[C@@H]3[C@@H](C)C[C@H](C)[C@@H](C1)N23 (stereo partly drawn),Potency,[2],inactive
same,outcome,[3],inactive
same,outcome,[4],inactive
same,outcome,[5],inactive
same,Potency,[6],inactive
same,outcome,[7],inactive
same,outcome,[8],inactive
same,Potency,[9],inactive
same,Potency,[10],inactive
same,Potency,[11],inactive
same,Potency,[12],inactive
same,Potency,[13],inactive
same,outcome,[14],inactive
same,outcome,[15],inactive
same,outcome,[16],inactive
same,Potency,[17],inactive
same,Potency,[18],inactive
same,Potency,[19],inactive
same,Potency,[20],inactive
CC1=CC(=O)C2=C(C)C[C@H](O)[C@@H]3[C@H](OC(=O)[C@@H]3C)[C@@H]12,Potency,[2],inactive
same,outcome,[3],inactive
same,outcome,[4],inactive
same,outcome,[5],inactive
same,Potency,[6],inactive
same,outcome,[7],inactive
same,outcome,[8],inactive
same,Potency,[9],inactive
same,Potency,[10],inactive
same,Potency,[11],inactive
same,Potency,[12],inactive
same,Potency,[13],inactive
same,outcome,[14],inactive
same,outcome,[15],inactive
same,outcome,[16],inactive
same,Potency,[17],inactive
same,Potency,[18],inactive
same,Potency,[19],inactive
same,Potency,[20],inactive
